Where “and” joins values, the source holds several entries; their conditions need not be identical. Equal values may be shown once. The campaign covered roughly 5,500 compounds. About 2,000 (36%) were called active. Another 18% or so got no clear call; they are omitted. Rule as the data show it: active = normalized growth mostly below about 0.91 (no sharp cut-off); inconclusive = no clear call, values can overlap the other calls; inactive = mostly above about 0.92. The list shows a part of the results.
Experiment: chemical genetic growth profiling, strain panel (AID 1159580);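 also: tested at 20 µM; growth read once vehicle control cultures reached saturation at 30 °C; 1 = growth at the plate median or of vehicle wells; lower values mean less growth of the strain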
Details: growth OD
[1] = S. cerevisiae deletion strains, locus YAL013W, strain DEP1, hits give low values
[2] = S. cerevisiae deletion strains, locus YBR229C, strain ROT2, hits give low values
[3] = S. cerevisiae deletion strains, locus YDL101C, strain DUN1, hits give low values
[4] = S. cerevisiae deletion strains, locus YDL134C, strain PPH21, hits give low values
[5] = S. cerevisiae deletion strains, locus YDR150W, strain NUM1, hits give low values
[6] = S. cerevisiae deletion strains, locus YEL061C, strain CIN8, hits give low values
[7] = S. cerevisiae deletion strains, locus YGR078C, strain PAC10, hits give low values
[8] = S. cerevisiae deletion strains, locus YGR229C, strain SMI1, hits give low values
[9] = S. cerevisiae deletion strains, locus YHR030C, strain SLT2, hits give low values
[10] = S. cerevisiae deletion strains, locus YHR087W, strain rtc3, hits give low values
[11] = S. cerevisiae deletion strains, locus YJR043C, strain POL32, hits give low values
[12] = S. cerevisiae deletion strains, locus YJR075W, strain HOC1, hits give low values
[13] = S. cerevisiae deletion strains, locus YKL190W, strain CNB1, hits give low values
[14] = S. cerevisiae deletion strains, locus YLR039C, strain RIC1, hits give low values
[15] = S. cerevisiae deletion strains, locus YLR058C, strain SHM2 (second series), hits give low values
[16] = S. cerevisiae deletion strains, locus YLR085C, strain ARP6, hits give low values
[17] = S. cerevisiae deletion strains, locus YLR262C, strain YPT6, hits give low values
[18] = S. cerevisiae deletion strains, locus YML094W, strain GIM5, hits give low values
[19] = S. cerevisiae deletion strains, locus YMR219W, strain ESC1, hits give low values
[20] = S. cerevisiae deletion strains, locus YMR263W, strain SAP30, hits give low values
[21] = S. cerevisiae deletion strains, locus YNL128W, strain TEP1, hits give low values
[22] = S. cerevisiae deletion strains, locus YNL153C, strain GIM3, hits give low values
[23] = S. cerevisiae deletion strains, locus YNL298W, strain CLA4 (second series), hits give low values
[24] = S. cerevisiae deletion strains, locus YNL322C, strain KRE1, hits give low values
[25] = S. cerevisiae deletion strains, locus YNR030W, strain Alg12, hits give low values
[26] = S. cerevisiae deletion strains, locus YPL055C, strain LGE1, hits give low values
[27] = S. cerevisiae deletion strains, locus YPL241C, strain CIN2, hits give low values
[28] = S. cerevisiae deletion strains, locus YPR135W, strain CTF4, hits give low values
[29] = S. cerevisiae strains, strain wild type, hits give low values

Measured: normalized growth

O=C(O/N=C1/CCCc2[nH]c3ccccc3c21)c1ccc(Cl)cc1Cl
active: [1] 0.906 | [9] 0.426 and 0.762 | [13] 0.807 | [14] 0.708 | [16] 0.55 | S. cerevisiae deletion strains, locus YLR113W, strain HOG1, hits give low values 0.806 | [17] 0.776 | [18] 0.822 | [20] 0.893 | S. cerevisiae deletion strains, locus YMR307W, strain GAS1, hits give low values 0.461 | [23] 0.796 | [25] 0.754 | [26] 0.733 | [27] 0.843 | [29] 0.874
inactive: S. cerevisiae deletion strains, locus YAR019C, strain CDC15, hits give low values 0.982 | S. cerevisiae deletion strains, locus YBL105C, strain PKC1, hits give low values 0.984 | S. cerevisiae deletion strains, locus YBR135W, strain CKS1, hits give low values 0.974 | S. cerevisiae deletion strains, locus YBR136W, strain MEC1, hits give low values 0.975 | S. cerevisiae deletion strains, locus YBR160W, strain CDC28, hits give low values 0.98 | [2] 0.97 | S. cerevisiae deletion strains, locus YCL061C, strain MRC1, hits give low values 0.923 | S. cerevisiae deletion strains, locus YDL017W, strain CDC7, hits give low values 0.974 | S. cerevisiae deletion strains, locus YDL028C, strain MPS1, hits give low values 0.972 | [3] 0.989 and 1 | S. cerevisiae deletion strains, locus YDL108W, strain KIN28, hits give low values 0.972 | S. cerevisiae deletion strains, locus YDL132W, strain cdc53, hits give low values 0.976 | [4] 0.968 | S. cerevisiae deletion strains, locus YDL214C, strain PRR2, hits give low values 0.917 | S. cerevisiae deletion strains, locus YDR052C, strain DBF4, hits give low values 0.985 | S. cerevisiae deletion strains, locus YDR054C, strain cdc34, hits give low values 0.984 | [5] 0.943 | S. cerevisiae deletion strains, locus YDR226W, strain ADK1, hits give low values 0.96 | S. cerevisiae deletion strains, locus YDR477W, strain SNF1, hits give low values 0.91 | [6] 0.917 | S. cerevisiae deletion strains, locus YER123W, strain YCK3, hits give low values 0.917 | S. cerevisiae deletion strains, locus YER133W, strain GLC7, hits give low values 0.91 | S. cerevisiae deletion strains, locus YFL009W, strain cdc4, hits give low values 0.971 | S. cerevisiae deletion strains, locus YFL029C, strain CAK1, hits give low values 0.98 | S. cerevisiae deletion strains, locus YFR003C, strain YPI1, hits give low values 0.973 | S. cerevisiae deletion strains, locus YFR019W, strain FAB1, hits give low values 0.95 | S. cerevisiae deletion strains, locus YFR028C, strain CDC14, hits give low values 0.977 | S. cerevisiae deletion strains, locus YGR040W, strain KSS1, hits give low values 0.908 | S. cerevisiae deletion strains, locus YGR052W, strain FMP48, hits give low values 0.897 | [7] 0.962 | S. cerevisiae deletion strains, locus YGR092W, strain DBF2, hits give low values 0.982 | [8] 0.993 | S. cerevisiae deletion strains, locus YHR079C, strain IRE1, hits give low values 0.988 | S. cerevisiae deletion strains, locus YHR082C, strain KSP1, hits give low values 0.943 | [10] 0.982 | S. cerevisiae deletion strains, locus YHR205W, strain SCH9, hits give low values 0.961 | S. cerevisiae deletion strains, locus YIL147C, strain SLN1, hits give low values 0.976 | S. cerevisiae deletion strains, locus YJL095W, strain BCK1, hits give low values 0.935 | S. cerevisiae deletion strains, locus YJL128C, strain PBS2, hits give low values 0.921 | S. cerevisiae deletion strains, locus YJL157C, strain FAR1, hits give low values 0.906 | S. cerevisiae deletion strains, locus YJR016C, strain ILV3, hits give low values 0.964 | [11] 0.941 | S. cerevisiae deletion strains, locus YJR066W, strain TOR1 (second series), hits give low values 0.876 | S. cerevisiae deletion strains, locus YJR066W, strain TOR1, hits give low values 0.987 | [12] 0.895 | S. cerevisiae deletion strains, locus YKL048C, strain ELM1, hits give low values 0.963 | S. cerevisiae deletion strains, locus YKL067W, strain YNK1, hits give low values 0.946 | S. cerevisiae deletion strains, locus YKL101W, strain HSL1, hits give low values 0.935 | S. cerevisiae deletion strains, locus YKL193C, strain SDS22, hits give low values 0.969 | S. cerevisiae deletion strains, locus YKL203C, strain TOR2, hits give low values 0.958 | [15] 0.971 | S. cerevisiae deletion strains, locus YLR133W, strain CKI1, hits give low values 0.926 | S. cerevisiae deletion strains, locus YLR403W, strain SFP1, hits give low values 0.931 | S. cerevisiae deletion strains, locus YML070W, strain DAK1, hits give low values 0.914 | S. cerevisiae deletion strains, locus YMR001C, strain CDC5, hits give low values 0.977 | S. cerevisiae deletion strains, locus YMR205C, strain PFK2 (second series), hits give low values 0.935 | [19] 1.01 | S. cerevisiae deletion strains, locus YMR277W, strain FCP1, hits give low values 0.969 | S. cerevisiae deletion strains, locus YNL006W, strain LST8, hits give low values 0.983 | S. cerevisiae deletion strains, locus YNL020C, strain ARK1, hits give low values 0.921 | [21] 0.972 | [22] 0.971 | S. cerevisiae deletion strains, locus YNL161W, strain CBK1, hits give low values 0.971 | S. cerevisiae deletion strains, locus YNL183C, strain NPR1, hits give low values 1 | S. cerevisiae deletion strains, locus YNL207W, strain RIO2, hits give low values 0.976 | S. cerevisiae deletion strains, locus YNL222W, strain SSU72, hits give low values 0.97 | S. cerevisiae deletion strains, locus YNL307C, strain MCK1 (second series), hits give low values 0.937 | [24] 0.993 | S. cerevisiae deletion strains, locus YOL078W, strain AVO1, hits give low values 0.971 | S. cerevisiae deletion strains, locus YOL136C, strain PFK27, hits give low values 0.917 | S. cerevisiae deletion strains, locus YOR061W, strain CKA2, hits give low values 0.935 | S. cerevisiae deletion strains, locus YOR119C, strain RIO1, hits give low values 0.97 | S. cerevisiae deletion strains, locus YOR231W, strain MKK1, hits give low values 0.939 | S. cerevisiae deletion strains, locus YOR329C, strain SCD5, hits give low values 0.972 | S. cerevisiae deletion strains, locus YPL031C, strain PHO85, hits give low values 0.9 | S. cerevisiae deletion strains, locus YPL153C, strain RAD53, hits give low values 0.918 | S. cerevisiae deletion strains, locus YPL204W, strain HRR25, hits give low values 0.912 | S. cerevisiae deletion strains, locus YPL209C, strain IPL1, hits give low values 0.977 | S. cerevisiae deletion strains, locus YPL256C, strain CLN2, hits give low values 0.882 | S. cerevisiae deletion strains, locus YPR025C, strain CCL1, hits give low values 0.979 | S. cerevisiae deletion strains, locus YPR106W, strain ISR1, hits give low values 0.979 | S. cerevisiae deletion strains, locus YPR111W, strain DBF20, hits give low values 0.972 | [28] 0.681 | S. cerevisiae deletion strains, strain NNK1, hits give low values 0.975 | S. cerevisiae deletion strains, strain TSCII, hits give low values 0.972

Cn1c2c(c3ccccc31)/C(=N\OC(=O)c1ccc(Cl)cc1Cl)CCC2
inactive: [1] 1.01 | [2] 1.03 | [3] 1.02 | [4] 1.02 | [5] 1.04 | [6] 0.957 | [7] 1.03 | [8] 1.02 | [9] 1.07 | [10] 0.986 | S. cerevisiae deletion strains, locus YJL187C, strain SWE1, hits give low values 1.01 | [11] 1.02 | [12] 1.01 | [13] 1.01 | [14] 1.01 | [15] 1.02 | [16] 0.977 | [17] 1.15 | [18] 1 | [19] 1 | [20] 0.986 | [21] 1.01 | [22] 1.04 | [23] 1.01 | [24] 1.01 | [25] 1.03 | [26] 0.982 | [27] 0.98 | [28] 1.11 | [29] 1.02

From PubChem BioAssay AID1159580 (chemical genetic matrix, 2015)
